Results as given in PubChem BioAssay (NCI).
About 79,000 compounds went through this panel and 15% of them were active in at least one assay; those are over-represented in the sample as a whole. Unmarked numbers belong to inactive results. Activity calls are given as the source filed them. Rule as the data show it: active = growth inhibition above about 70%; inactive = the rest.

What was measured:
[1] = NCI Yeast Anticancer Drug Screen. Data for the rad50 strain (AID 155);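 also: 0% = growth of vehicle-only cultures of the same strain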; settings: S. cerevisiae rad50 strain growth inhibition, hits give high values
Procedure, shortened: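 Inhibition values express reduced yeast growth in compound-treated cultures relative to vehicle-treated controls.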

[2] = NCI Yeast Anticancer Drug Screen. Data for the mec2-1 strain (AID 157); settings: S. cerevisiae mec2-1 strain, hits give high values
Procedure, shortened: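 Strain: mec2-1 (DNA repair/cell cycle alteration). Compound exposure, then growth measured; inhibition expressed relative to vehicle.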

[3] = NCI Yeast Anticancer Drug Screen. Data for the sgs1 mgt1 strain (AID 161);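 also: 0% = growth of cultures given vehicle only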; settings: S. cerevisiae sgs1 mgt1 strain, hits give high values
Procedure, shortened: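 Genetically altered yeast, compound exposure, growth inhibition relative to vehicle.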

[4] = NCI Yeast Anticancer Drug Screen. Data for the cln2 rad14 strain (AID 165);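 also: 0% = growth equal to vehicle treated cultures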; settings: S. cerevisiae cln2 rad14 strain, hits give high values
Procedure, shortened: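 Compounds are applied to the cln2 rad14 yeast strain, and growth is then compared with that of vehicle-treated cultures to give inhibition.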

[5] = NCI Yeast Anticancer Drug Screen. Data for the bub3 strain (AID 167); settings: S. cerevisiae bub3 mutant strain, hits give high values
Procedure, shortened: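 Steps: expose the mutant yeast strain to compound; grow alongside vehicle-treated cultures; measure growth; express inhibition against the vehicle cultures.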

[6] = NCI Yeast Anticancer Drug Screen. Data for the mlh1 rad18 strain (AID 175); settings: S. cerevisiae mlh1 rad18 strain growth inhibition, hits give high values
Procedure, shortened: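 Read-out is yeast growth inhibition, calculated against vehicle-only controls. The compound was applied to a strain engineered with DNA damage repair alterations.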

[7] = at 5.0 µM (retest, dose inferred, filed as 0.5)
[8] = at 50.0 µM (retest, dose inferred, filed as 5.0)

SMILES	growth inhibition [1, 7]	growth inhibition [1, 8]	growth inhibition ([1]; at 50.0 µM)	growth inhibition [2, 7]	growth inhibition [2, 8]	growth inhibition ([2]; at 50.0 µM)	growth inhibition [3, 7]	growth inhibition [3, 8]	growth inhibition ([3]; at 50.0 µM)	growth inhibition [4, 7]	growth inhibition [4, 8]	growth inhibition ([4]; at 50.0 µM)	growth inhibition [5, 7]	growth inhibition [5, 8]	growth inhibition ([5]; at 50.0 µM)	growth inhibition [6, 7]	growth inhibition [6, 8]	growth inhibition ([6]; at 50.0 µM)
CC(C)NCCCNc1nc(NCCCNC(C)C)c2nc(-c3ccccc3)c(-c3ccccc3)nc2n1	4%	82% (active)	52%	1%	88% (active)	58.7%	-2%	86% (active)	53.4%	-3%	56%	55.8%	0%	35%	50.1%	2%	90% (active)	57.2%
CN(C)CC/C(=N\Nc1ccc([N+](=O)[O-])cc1)c1ccccc1	12%	65%	99.5% (active)	8%	86% (active)	84.4% (active)	29%	96% (active)	99.2% (active)	1%	62%	98.8% (active)	8%	98% (active)	99.7% (active)	19%	97% (active)	98.5% (active)
CN(C)Cc1ccc(C(C)(C)C)cc1-c1cc(C(C)(C)C)ccc1CN(C)C	7%	3%	1.6%	7%	-4%	1.8%	-10%	2%	-32.4%	26%	-17%	-40.5%	-27%	-16%	-30.8%	-6%	-9%	11.9%
CCOc1ccc2nc([NH-])sc2c1.CCOc1ccc2nc([NH-])sc2c1.CCOc1ccc2nc([NH-])sc2c1.CCOc1ccc2nc([NH-])sc2c1.[Cl][Rh][Cl]	-5%	46%	29.9%	0%	32%	31.6%	4%	63%	67.2%	-5%	26%	30.1%	-10%	34%	0.25%	6%	81% (active)	80% (active)
O=C(O)/C(=C/c1ccc(Cl)cc1)c1ccccc1	-5%	23%	4.7%	-7%	23%	44.5%	-3%	27%	10.6%	-10%	39%	90.7% (active)	-8%	17%	9.95%	-5%	45%	39.6%
O=C(NCCl)Nc1ccccc1	-3%	62%	57.7%	5%	82% (active)	62.8%	8%	86% (active)	67.9%	1%	65%	17.9%	6%	79% (active)	67.5%	6%	83% (active)	66%
CC(=O)Sc1ccccc1C(=O)NCc1ccc(Cl)cc1	2%	97% (active)	97.8% (active)	-8%	98% (active)	99% (active)	2%	97% (active)	97.8% (active)	-12%	94% (active)	98.5% (active)	0%	96% (active)	98.5% (active)	13%	96% (active)	98.7% (active)
N=C(N)Sc1ccc([N+](=O)[O-])cc1Cl	45%	94% (active)	85.2% (active)	35%	96% (active)	86.8% (active)	56%	97% (active)	90.3% (active)	36%	89% (active)	84.5% (active)	40%	59%	86.2% (active)	63%	96% (active)	85.7% (active)
CCN(CC)CCCC(=O)Nc1cc(OC)cc2cccnc12	2%	0%	3.65%	15%	-3%	6.3%	8%	1%	-4.7%	1%	-1%	-2.55%	1%	-3%	-1.85%	2%	-1%	13.4%
CC(C)(C[NH-])C[NH-].[Cl][Pt+2]([Cl])([Cl])[Cl]	78% (active)	97% (active)	82.3% (active)	93% (active)	99% (active)	86.5% (active)	95% (active)	99% (active)	86.5% (active)	79% (active)	99% (active)	87.4% (active)	95% (active)	99% (active)	82.5% (active)	90% (active)	97% (active)	57.5%
